Results: PubChem BioAssay (NCATS)
Values joined by “and” are separate entries in the source; they are usually repeats but may differ in a detail not shown here. Identical values can stand only once. Inconclusive results are not listed. Where a call stands in place of a potency, no number is given. Active and inactive are the calls of the source. Calls follow the shape of the dose curve; as a rule, active = well fitted cell-killing curve with a large enough effect; inconclusive = small, poorly fitted or top-dose-only effect; inactive = flat fitted curve, though single readings scatter.
Potency is read from the fitted curve at half-maximal effect.

Assay: qHTS of pediatric cancer cell lines to identify multiple opportunities for drug repurposing: Primary screen for RD cells (AID 1347104); also: nearly all actives have a fitted effect of over 55% in size
Conditions: RD rhabdomyosarcoma viability, CellTiter-Glo luminescence, 48 h; series mostly up to 46 µM
Excerpt: Drug repurposing or repositioning has been offered as a strategy for drug development in oncology programs. This approach has special potential for childhood cancers and other rare or orphan diseases, where the expected return on new drug development has been a disincentive to pharmaceuticals. […] In this project we exploit the poly-pharmacology of drugs to discover new indications via phenotypic screening of a panel of 19 well-characterized cell lines derived from solid tumors seen in children and adolescents. The goal is to identify approved drugs with previously unrecognized anticancer properties that has the potential to reveal new mechanisms and biological processes involved in carcinogenesis or drug resistance. We employed a titration-based paradigm (quantitative high-throughput screening or qHTS), where all compounds were tested at multiple concentrations for their effect on cell viability. Concentration-response curves (CRCs) were derived directly from the primary screen, and both potency and efficacy values were used to identify compounds with robust bioactivity profiles. We screened the NIH Chemical Genomics Center (NCGC) Pharmaceutical Collection (NPC) and Mechanism Interrogation Plate (MIPE) small molecule collections of approved and investigational compounds against these cell lines; and measured metabolically active cells after 48 hours of compound treatment as a proxy for cell viability. […] Assay Submitter: Nathalia J. Martinez, National Center for Advancing Translational Sciences, National Institutes of Health, Rockville, MD, USA; email: natalia.martinez@nih.gov Shen, M et al. Quantitative high-throughput phenotypic screening of pediatric cancer cell lines identifies multiple opportunities for drug repurposing. Oncotarget 2017 Dec 19;9(4):4758-4772. PMID 29435139.
The cells were obtained from University of North Carolina (UNC), Pediatric Preclinical Testing Program (PPT), and Coriell Institute (CI). qHTS cell viability assay: Cells were assayed in growth media at a density of 500-1,000 cells/well. Five microliters of cells were dispensed into 1,536-well, white, solid-bottom, TC-treated plates (Greiner Bio One) using a multidrop dispenser and incubated at 37 degrees C, 5% CO2, under a humidified atmosphere for 5 hours. Twenty-three nanoliters of compounds and controls (neutral control DMSO or positive control bortezomib at final concentration of 2.3 µM) were subsequently transferred by Kalypsys pintool. For primary screens, the MIPE collection was tested at 11-point dilutions (final concentrations range from 0.78 nM to 46 µM) and the NPC collection at 8-point dilutions (final concentrations range from 0.59 nM to 46 µM). Compounds tested in follow-up screens were assayed at 11-point dilutions. Cells were incubated for 48 hours, followed by addition of 3 µL of CellTiter-Glo (Promega). After a 15 min incubation at room temperature, samples were analyzed for luminescence intensity using a ViewLux High-throughput CCD imager equipped with clear filters.
In the case of NC(=O)c1ccc(-c2nc(-c3ccc4c(c3)OCCO4)c(-c3ccccn3)[nH]2)cc1, the Potency is reported as “inactive”. With Clc1ccc(Nc2nnc(Cc3ccncc3)c3ccccc23)cc1 the Potency was “inactive”. With Oc1cccc(-c2nc(N3CCOCC3)c3oc4ncccc4c3n2)c1 the Potency was 0.241 µM (active). With Cn1cnc([N+](=O)[O-])c1Sc1ncnc2nc[nH]c12 the Potency was “inactive”. For COCCNCCCn1c(C(=O)CF)c(-c2ccc(C)cc2)c2c(N)ncnc21, the Potency was “inactive”. For NNCCc1ccccc1, the Potency was “inactive”. With Cc1[nH]c(=O)c(C#N)cc1-c1ccc2nccn2c1 the Potency was “inactive”. In the case of NC[C@H](O)c1ccc(O)c(O)c1, the Potency is reported as “inactive”. For NS(=O)(=O)c1cc2c(cc1Cl)NC=NS2(=O)=O, the Potency was “inactive”. In the case of O=C1[C@H](Cc2ccc(O)cc2)N2C(=O)CCN(C(=O)NCc3ccccc3)[C@H]2CN1Cc1cccc2ccccc12, the Potency is reported as 10.5 µM (active). For Cc1[nH]c(=O)c(C#N)cc1-c1ccncc1, the Potency was “inactive”. For CCn1cc(C(=O)O)c(=O)c2cc(F)c(N3CCNC(C)C3)c(F)c21 (stereo not given), the Potency was “inactive”. For CS(=O)(=O)c1ccc(C(=O)Nc2ccc(Cl)c(-c3ccccn3)c2)c(Cl)c1, the Potency was “inactive”. With C[C@]12CCC(=O)C=C1CC[C@@H]1[C@@H]2[C@@H](O)C[C@@]2(C)[C@H]1CC[C@]2(O)C(=O)CO the Potency was “inactive”. With Cc1cc([C@@H](C)Nc2ccccc2C(=O)O)c2nc(N3CCOCC3)cc(=O)n2c1 the Potency was 12.1 µM (active). In the case of COc1ccc2c3n(c(=NC(=O)c4cccnc4)nc2c1OC)CCN3, the Potency is reported as 1.87 µM (active). For CCOC(=O)N1CCC(=C2c3ccc(Cl)cc3CCc3cccnc32)CC1, the Potency was 29.9 µM (active). For O=C(C=Cc1ccc(/C=C/C(=O)Nc2ccc(C3=NCCN3)cc2)cc1)Nc1ccc(C2=NCCN2)cc1, the Potency was “inactive”. With c1ccc(-c2nn3c(c2-c2ccnc4cc(OCCN5CCOCC5)ccc24)CCC3)nc1 the Potency was “inactive”. With COc1cc2nccc(Oc3ccc(NC(=O)NC4CC4)c(Cl)c3)c2cc1C(N)=O the Potency was 14.8 µM (active). With Cc1cnc(Nc2ccc(OCCN3CCCC3)cc2)nc1Nc1cccc(S(=O)(=O)NC(C)(C)C)c1 the Potency was “inactive”. In the case of CC(C)(N)C(=O)N[C@H](COCc1ccccc1)C(=O)N1CCC2(CC1)CN(S(C)(=O)=O)c1ccccc12, the Potency is reported as 26.4 µM (active). In the case of CNC(=O)c1ccc(N2C(=S)N(c3ccc(C#N)c(C(F)(F)F)c3)C(=O)C2(C)C)cc1F, the Potency is reported as “inactive”. In the case of CCOc1cc(C(=O)Nc2ccc(Cl)c(-c3nc4ccccc4[nH]3)c2)cc(OCC)c1OCC, the Potency is reported as 2.96 µM (active). In the case of O=S(=O)(N=Cc1c(O)ccc2ccccc12)c1cccs1, the Potency is reported as “inactive”. With CN1CCN(CCCN2c3ccccc3Sc3ccc(C(F)(F)F)cc32)CC1 the Potency was 26.6 µM (active) and 18.7 µM (active). In the case of COc1ccc(CC2=NN3C([C@@H](CCc4ccccc4)[C@@H](C)O)=NC(C)C3C(=O)N2)cc1OC (stereo not given in full), the Potency is reported as “inactive”. In the case of CCN(CC)CCCC(C)Nc1ccnc2cc(Cl)ccc12 (stereo not given), the Potency is reported as 13 µM (active) and 6.62 µM (active). With Cc1cc(SCc2sc(-c3ccc(C(F)(F)F)cc3)nc2C)ccc1OCC(=O)O the Potency was “inactive”. For CC(C)(C)NCC(O)c1ccc(O)c(CO)c1 (stereo not given), the Potency was “inactive”. With NCCCC(N)(C(=O)O)C(F)F (stereo not given) the Potency was “inactive”. With O=C(C1CC1)N1CC[C@@H](Cn2c(-c3ccc(-c4ccc5occc5c4)cc3)nc3cnccc32)C1 the Potency was “inactive”. For O=C(O)CCc1ccc(NCc2cccc(Oc3ccccc3)c2)cc1, the Potency was “inactive”. In the case of C[C@H](NC(=O)Cc1cc(F)cc(F)c1)C(=O)N[C@@H]1C(=O)N(C)c2ccccc2-c2ccccc21, the Potency is reported as 16.6 µM (active). With CC(C)OC(=O)C1=CN(C(=O)c2ccc(F)c(F)c2)CC(C)(C)c2c1[nH]c1ccccc21 the Potency was “inactive”. For CC(=O)Oc1ccccc1C(=O)O, the Potency was “inactive”. For O=C(NOC[C@H](O)CO)c1ccc(F)c(F)c1Nc1ccc(I)cc1F, the Potency was 0.0935 µM (active). With CCCC(CCC)C(=O)O the Potency was “inactive”. In the case of Cc1n[nH]c(C)c1Cc1sc2c(c1C(=O)N1C[C@H](O)CO1)c(=O)n(C)c(=O)n2CC(C)C, the Potency is reported as “inactive”. With NC(=O)c1cnccn1 the Potency was “inactive”.
